Results reported in ChEMBL document CHEMBL2218924, “A broad activity screen in support of a chemogenomic map for kinase signalling research and drug discovery” (Biochem J, 2013).

Legend:
[1] = target: T1, Serine/threonine-protein kinase Nek3 (Homo sapiens) (UniProt P51956); conditions: at 1 µM
T1 sequence (whole entry): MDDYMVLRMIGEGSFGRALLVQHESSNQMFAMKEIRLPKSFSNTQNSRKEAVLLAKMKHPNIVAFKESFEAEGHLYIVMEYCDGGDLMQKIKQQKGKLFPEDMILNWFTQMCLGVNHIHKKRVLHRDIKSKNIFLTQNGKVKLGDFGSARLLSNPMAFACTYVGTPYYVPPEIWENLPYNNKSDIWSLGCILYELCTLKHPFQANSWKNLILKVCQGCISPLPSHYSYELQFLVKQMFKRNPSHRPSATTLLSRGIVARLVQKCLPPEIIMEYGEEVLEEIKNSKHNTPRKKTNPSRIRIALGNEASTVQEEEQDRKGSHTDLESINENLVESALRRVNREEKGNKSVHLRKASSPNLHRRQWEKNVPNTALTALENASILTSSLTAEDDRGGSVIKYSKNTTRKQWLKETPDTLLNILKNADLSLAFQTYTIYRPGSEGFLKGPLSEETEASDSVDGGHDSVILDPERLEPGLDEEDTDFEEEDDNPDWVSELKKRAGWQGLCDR

[2] = target: T1, Serine/threonine-protein kinase Nek3 (Homo sapiens); conditions: at 10 µM
[3] = target: Serine/threonine-protein kinase tousled-like 2 (Homo sapiens) (UniProt Q86UE8); conditions: at 1 µM
Sequence of Serine/threonine-protein kinase tousled-like 2 (Homo sapiens) (Q86UE8 whole entry, looked up): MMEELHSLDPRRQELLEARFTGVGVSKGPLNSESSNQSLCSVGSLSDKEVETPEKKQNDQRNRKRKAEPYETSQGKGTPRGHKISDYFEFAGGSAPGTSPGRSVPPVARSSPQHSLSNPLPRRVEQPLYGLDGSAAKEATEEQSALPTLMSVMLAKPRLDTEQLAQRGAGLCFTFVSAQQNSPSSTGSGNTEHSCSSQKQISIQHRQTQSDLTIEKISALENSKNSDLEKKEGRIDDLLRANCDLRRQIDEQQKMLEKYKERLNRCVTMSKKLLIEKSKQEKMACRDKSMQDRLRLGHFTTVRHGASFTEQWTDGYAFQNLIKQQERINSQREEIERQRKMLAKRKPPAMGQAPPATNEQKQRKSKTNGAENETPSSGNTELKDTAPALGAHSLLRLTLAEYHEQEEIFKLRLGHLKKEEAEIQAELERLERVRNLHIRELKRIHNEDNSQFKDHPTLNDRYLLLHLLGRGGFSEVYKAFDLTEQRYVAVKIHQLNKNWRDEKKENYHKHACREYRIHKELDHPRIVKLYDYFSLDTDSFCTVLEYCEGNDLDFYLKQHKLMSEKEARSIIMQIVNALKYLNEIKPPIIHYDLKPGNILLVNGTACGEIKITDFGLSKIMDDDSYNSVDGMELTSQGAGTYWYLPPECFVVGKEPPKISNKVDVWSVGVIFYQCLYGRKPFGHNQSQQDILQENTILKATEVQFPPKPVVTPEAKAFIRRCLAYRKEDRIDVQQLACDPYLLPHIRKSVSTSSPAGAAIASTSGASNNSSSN

[4] = target: Serine/threonine-protein kinase tousled-like 2 (Homo sapiens) (UniProt Q86UE8); conditions: at 10 µM
[5] = target: T2, Testis-specific serine/threonine-protein kinase 2 (Homo sapiens) (UniProt Q96PF2); conditions: at 1 µM
T2 sequence (whole entry): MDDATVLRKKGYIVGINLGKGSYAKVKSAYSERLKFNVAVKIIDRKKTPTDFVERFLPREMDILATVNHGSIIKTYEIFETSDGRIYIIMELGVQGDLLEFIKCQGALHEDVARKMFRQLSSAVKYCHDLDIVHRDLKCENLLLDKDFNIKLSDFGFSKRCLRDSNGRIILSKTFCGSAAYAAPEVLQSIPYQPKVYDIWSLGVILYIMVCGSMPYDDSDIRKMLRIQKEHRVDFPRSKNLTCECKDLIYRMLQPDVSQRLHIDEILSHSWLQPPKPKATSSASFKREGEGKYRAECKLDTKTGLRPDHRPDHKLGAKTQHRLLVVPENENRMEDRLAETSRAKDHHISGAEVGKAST

[6] = target: T2, Testis-specific serine/threonine-protein kinase 2 (Homo sapiens); conditions: at 10 µM
[7] = target: Angiopoietin-1 receptor (Homo sapiens) (UniProt Q02763); conditions: at 1 µM
Sequence of Angiopoietin-1 receptor (Homo sapiens) (Q02763 whole entry): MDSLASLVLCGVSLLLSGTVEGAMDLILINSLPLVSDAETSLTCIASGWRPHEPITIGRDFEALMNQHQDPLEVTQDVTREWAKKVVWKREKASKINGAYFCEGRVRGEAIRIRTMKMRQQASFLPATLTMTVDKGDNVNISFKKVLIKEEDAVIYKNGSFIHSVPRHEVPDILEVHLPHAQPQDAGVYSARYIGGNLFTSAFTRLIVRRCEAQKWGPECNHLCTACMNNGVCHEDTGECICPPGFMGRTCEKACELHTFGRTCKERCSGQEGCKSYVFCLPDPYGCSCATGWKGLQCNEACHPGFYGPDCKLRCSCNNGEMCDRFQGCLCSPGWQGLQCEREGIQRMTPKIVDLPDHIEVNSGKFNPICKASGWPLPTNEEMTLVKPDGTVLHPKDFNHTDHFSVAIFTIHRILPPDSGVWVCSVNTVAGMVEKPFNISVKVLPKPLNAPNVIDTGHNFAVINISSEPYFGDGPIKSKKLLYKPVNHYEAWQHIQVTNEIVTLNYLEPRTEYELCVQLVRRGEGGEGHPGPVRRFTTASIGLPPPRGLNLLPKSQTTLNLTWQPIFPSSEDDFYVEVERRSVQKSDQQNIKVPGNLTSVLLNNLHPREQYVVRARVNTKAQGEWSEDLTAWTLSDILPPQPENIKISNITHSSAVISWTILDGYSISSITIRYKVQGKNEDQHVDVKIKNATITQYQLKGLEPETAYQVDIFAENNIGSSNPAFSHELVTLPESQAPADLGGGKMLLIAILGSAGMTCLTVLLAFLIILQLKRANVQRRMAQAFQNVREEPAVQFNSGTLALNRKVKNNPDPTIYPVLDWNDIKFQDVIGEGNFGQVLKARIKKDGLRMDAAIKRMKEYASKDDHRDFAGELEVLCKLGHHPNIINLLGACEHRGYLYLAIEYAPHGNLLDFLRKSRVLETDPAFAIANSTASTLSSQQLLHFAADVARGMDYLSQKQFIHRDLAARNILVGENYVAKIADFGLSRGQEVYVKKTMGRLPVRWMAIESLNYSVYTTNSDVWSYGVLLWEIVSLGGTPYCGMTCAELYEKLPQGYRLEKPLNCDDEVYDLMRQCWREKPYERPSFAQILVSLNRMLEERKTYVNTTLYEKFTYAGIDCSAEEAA

[8] = target: Angiopoietin-1 receptor (Homo sapiens) (UniProt Q02763); conditions: at 10 µM
[9] = target: High affinity nerve growth factor receptor (Homo sapiens) (UniProt P04629); conditions: at 1 µM
Sequence of High affinity nerve growth factor receptor (Homo sapiens) (P04629 33-796 limits assumed): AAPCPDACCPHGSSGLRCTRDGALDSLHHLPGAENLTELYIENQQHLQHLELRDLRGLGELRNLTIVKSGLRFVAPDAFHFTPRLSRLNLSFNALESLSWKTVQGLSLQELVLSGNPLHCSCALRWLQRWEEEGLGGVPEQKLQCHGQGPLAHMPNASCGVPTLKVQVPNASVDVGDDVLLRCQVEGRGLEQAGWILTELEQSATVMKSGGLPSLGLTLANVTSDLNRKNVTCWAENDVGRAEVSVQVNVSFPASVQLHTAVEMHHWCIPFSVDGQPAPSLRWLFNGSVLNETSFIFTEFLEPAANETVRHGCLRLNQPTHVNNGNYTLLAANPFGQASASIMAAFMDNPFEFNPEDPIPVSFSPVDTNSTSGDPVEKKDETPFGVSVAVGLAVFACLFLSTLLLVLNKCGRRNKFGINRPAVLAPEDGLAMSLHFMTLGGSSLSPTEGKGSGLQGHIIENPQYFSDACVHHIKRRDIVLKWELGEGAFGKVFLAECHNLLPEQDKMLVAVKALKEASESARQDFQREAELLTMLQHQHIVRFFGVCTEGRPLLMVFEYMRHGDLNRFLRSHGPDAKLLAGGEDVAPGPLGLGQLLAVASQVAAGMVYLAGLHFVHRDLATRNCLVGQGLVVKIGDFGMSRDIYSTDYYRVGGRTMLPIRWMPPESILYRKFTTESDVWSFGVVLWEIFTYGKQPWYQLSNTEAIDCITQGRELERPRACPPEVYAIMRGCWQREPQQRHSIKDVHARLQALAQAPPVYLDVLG

[10] = target: High affinity nerve growth factor receptor (Homo sapiens) (UniProt P04629); conditions: at 10 µM
[11] = target: T3, Tyrosine-protein kinase TXK (Homo sapiens) (UniProt P42681); conditions: at 10 µM
T3 sequence (whole entry): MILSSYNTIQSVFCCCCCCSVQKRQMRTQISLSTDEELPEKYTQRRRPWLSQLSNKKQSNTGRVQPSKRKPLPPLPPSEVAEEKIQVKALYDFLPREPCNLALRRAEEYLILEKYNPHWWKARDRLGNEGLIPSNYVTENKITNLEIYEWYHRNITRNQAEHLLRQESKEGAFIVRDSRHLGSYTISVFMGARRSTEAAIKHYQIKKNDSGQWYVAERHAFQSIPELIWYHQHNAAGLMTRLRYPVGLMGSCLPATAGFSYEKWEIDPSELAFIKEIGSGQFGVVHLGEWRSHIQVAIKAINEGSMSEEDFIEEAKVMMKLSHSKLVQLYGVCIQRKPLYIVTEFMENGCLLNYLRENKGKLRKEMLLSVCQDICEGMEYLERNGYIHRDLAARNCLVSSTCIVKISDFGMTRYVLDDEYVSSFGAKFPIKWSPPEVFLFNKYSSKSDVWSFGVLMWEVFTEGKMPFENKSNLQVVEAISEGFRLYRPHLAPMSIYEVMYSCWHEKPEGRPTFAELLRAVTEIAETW

[12] = target: T4, Serine/threonine-protein kinase Nek2 (Homo sapiens) (UniProt P51955); conditions: at 10 µM
T4 sequence (whole entry): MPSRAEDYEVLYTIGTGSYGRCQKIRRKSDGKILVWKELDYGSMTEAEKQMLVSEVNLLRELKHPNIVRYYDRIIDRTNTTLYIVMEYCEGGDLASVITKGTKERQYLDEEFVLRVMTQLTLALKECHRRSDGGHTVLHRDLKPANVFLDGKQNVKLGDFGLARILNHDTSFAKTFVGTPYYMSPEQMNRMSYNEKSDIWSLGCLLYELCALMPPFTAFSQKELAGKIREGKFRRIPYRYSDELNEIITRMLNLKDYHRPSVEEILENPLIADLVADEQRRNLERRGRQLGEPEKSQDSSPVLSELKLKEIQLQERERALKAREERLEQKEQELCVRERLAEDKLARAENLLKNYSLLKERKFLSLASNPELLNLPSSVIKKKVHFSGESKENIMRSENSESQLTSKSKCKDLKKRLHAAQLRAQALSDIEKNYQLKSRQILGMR

[13] = target: T5, Testis-specific serine/threonine-protein kinase 1 (Homo sapiens) (UniProt Q9BXA7); conditions: at 1 µM
T5 sequence (whole entry): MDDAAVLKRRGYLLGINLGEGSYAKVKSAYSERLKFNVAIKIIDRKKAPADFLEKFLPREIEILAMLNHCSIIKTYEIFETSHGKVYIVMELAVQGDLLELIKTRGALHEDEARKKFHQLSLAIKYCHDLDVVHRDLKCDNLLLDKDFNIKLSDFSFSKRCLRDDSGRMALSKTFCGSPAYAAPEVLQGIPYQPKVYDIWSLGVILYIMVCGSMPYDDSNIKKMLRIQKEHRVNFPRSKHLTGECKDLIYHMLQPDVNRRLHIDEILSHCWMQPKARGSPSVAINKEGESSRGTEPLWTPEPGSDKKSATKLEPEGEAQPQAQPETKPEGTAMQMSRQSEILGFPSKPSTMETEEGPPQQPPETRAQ

[14] = target: T5, Testis-specific serine/threonine-protein kinase 1 (Homo sapiens); conditions: at 10 µM
[15] = target: T6, Tyrosine-protein kinase Tec (Homo sapiens) (UniProt P42680); conditions: at 10 µM
T6 sequence (whole entry): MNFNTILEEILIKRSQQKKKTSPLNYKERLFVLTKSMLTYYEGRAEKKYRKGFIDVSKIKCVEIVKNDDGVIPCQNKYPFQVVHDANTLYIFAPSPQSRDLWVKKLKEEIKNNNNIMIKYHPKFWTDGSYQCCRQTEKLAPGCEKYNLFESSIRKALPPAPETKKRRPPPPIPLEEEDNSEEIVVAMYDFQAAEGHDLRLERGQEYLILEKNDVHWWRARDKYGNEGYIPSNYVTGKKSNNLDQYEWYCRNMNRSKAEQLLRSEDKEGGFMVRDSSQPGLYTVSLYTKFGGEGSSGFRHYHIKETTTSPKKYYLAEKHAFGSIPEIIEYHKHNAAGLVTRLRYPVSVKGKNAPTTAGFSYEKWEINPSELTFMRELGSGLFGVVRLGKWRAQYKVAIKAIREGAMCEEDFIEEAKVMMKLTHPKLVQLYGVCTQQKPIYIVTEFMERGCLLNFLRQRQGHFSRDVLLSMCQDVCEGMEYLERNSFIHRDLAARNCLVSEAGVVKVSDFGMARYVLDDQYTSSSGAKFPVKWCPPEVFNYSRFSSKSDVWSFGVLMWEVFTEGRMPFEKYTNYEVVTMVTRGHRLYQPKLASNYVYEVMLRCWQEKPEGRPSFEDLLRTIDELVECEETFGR

[16] = target: BDNF/NT-3 growth factors receptor (Homo sapiens) (UniProt Q16620); conditions: at 1 µM
Sequence of BDNF/NT-3 growth factors receptor (Homo sapiens) (Q16620 32-822 limits assumed): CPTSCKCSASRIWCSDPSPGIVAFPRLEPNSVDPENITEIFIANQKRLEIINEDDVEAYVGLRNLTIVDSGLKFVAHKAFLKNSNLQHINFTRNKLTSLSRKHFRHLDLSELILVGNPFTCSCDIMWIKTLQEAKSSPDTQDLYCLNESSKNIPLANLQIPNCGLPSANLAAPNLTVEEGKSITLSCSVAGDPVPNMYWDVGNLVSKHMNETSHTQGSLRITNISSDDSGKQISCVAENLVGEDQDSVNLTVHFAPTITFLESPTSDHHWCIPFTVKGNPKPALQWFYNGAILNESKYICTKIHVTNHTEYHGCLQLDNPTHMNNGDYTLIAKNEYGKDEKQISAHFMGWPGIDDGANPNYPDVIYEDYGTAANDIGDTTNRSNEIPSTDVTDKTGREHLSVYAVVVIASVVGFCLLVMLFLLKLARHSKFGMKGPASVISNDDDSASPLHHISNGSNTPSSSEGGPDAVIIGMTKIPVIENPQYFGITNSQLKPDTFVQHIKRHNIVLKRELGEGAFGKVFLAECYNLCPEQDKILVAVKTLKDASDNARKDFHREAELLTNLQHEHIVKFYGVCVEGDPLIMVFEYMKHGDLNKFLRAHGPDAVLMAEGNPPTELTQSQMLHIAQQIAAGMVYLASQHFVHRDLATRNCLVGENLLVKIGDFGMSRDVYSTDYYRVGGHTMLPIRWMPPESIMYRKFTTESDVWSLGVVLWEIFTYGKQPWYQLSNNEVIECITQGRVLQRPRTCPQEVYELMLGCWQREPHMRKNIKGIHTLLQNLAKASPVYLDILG

[17] = target: BDNF/NT-3 growth factors receptor (Homo sapiens) (UniProt Q16620); conditions: at 10 µM
[18] = target: T3, Tyrosine-protein kinase TXK (Homo sapiens); conditions: at 1 µM

N/C(=N\[N+](=O)[O-])N/N=C\c1ccc(-c2cccc([N+](=O)[O-])c2)o1
residual activity [1]: 74%
residual activity [2]: 93%
residual activity [3]: 95%
residual activity [4]: 90%
residual activity [5]: 91%
residual activity [6]: 80%
residual activity [7]: 90%
residual activity [8]: 92%
residual activity [9]: 91%
residual activity [10]: 91%
residual activity [11]: 80%

Nc1ncnc2c1cnn2-c1ccccc1
residual activity [5]: 93%

CN(C)CCCn1cc(C2=C(c3c[nH]c4ccccc34)C(=O)NC2=O)c2ccccc21
residual activity [5]: 103%

CC(C)(C)c1cc(C=C(C#N)C#N)cc(Br)c1O
residual activity [12]: 101%
residual activity [1]: 115%
residual activity [2]: 109%
residual activity [3]: 112%
residual activity [4]: 98%
residual activity [13]: 105%
residual activity [14]: 101%
residual activity [5]: 113%
residual activity [15]: 103%
residual activity [7]: 114%
residual activity [8]: 101%
residual activity [16]: 117%
residual activity [17]: 134%
residual activity [18]: 112%
residual activity [11]: 104%

Cc1cc(Nc2nc(-c3ccccc3)nc3ccccc23)n[nH]1
residual activity [5]: 96%

COc1ccc2c(c1)c(C1=C(c3c[nH]c4ccccc34)C(=O)NC1=O)cn2CCCN(C)C
residual activity [5]: 81%

O=c1cc(N2CCOCC2)oc2c1ccc1ccccc12
residual activity [5]: 95%

O=C(c1ccccc1)c1ccc(N2CCOCC2)cc1O
residual activity [5]: 87%

c1ccc(-c2n[nH]cc2-c2ccnc3ccccc23)nc1
residual activity [5]: 96%

COc1cc2ncnc(N3CCN(C(=O)Nc4ccc(Oc5ccccc5)cc4)CC3)c2cc1OC
residual activity [5]: 96%

c1ccc(-c2cnc(Nc3ccc(OCCN4CCCC4)cc3)s2)cc1
residual activity [5]: 100%

Cn1c2ccccc2c2c3c(c4c5ccccc5n(CCC#N)c4c21)CNC3=O
residual activity [5]: 64%

CC[n+]1c(/C=C/N(C)c2ccccc2)n(-c2ccccc2)c2ccc(-c3nc4ccccc4s3)cc21
residual activity [5]: 104%

c1ccc2c(-c3ccncc3)c[nH]c2c1
residual activity [5]: 100%

CCCC(=O)Oc1ccc2[nH]c(C(=O)c3cc4ccccc4[nH]3)cc2c1
residual activity [5]: 96%

Oc1cccc(-c2nc(N3CCOCC3)c3oc4ncccc4c3n2)c1
residual activity [5]: 93%

Oc1n[nH]c2nnc(-c3c(-c4ccccc4)nn4ccccc34)cc12
residual activity [5]: 95%

CC#CC(=O)Nc1cc2c(Nc3ccc(F)c(Cl)c3)ncnc2cn1
residual activity [5]: 87%

COc1cccc(-c2cc(=O)c3ccccc3o2)c1N
residual activity [5]: 89%

Cc1ccc(S(=O)(=O)/C=C/C#N)cc1
residual activity [5]: 92%

COc1ccc(CNc2nc(N(CCO)CCO)nc3c2ncn3C(C)C)cc1
residual activity [5]: 98%

O=C1NC(=O)c2c1c1c3ccccc3[nH]c1c1[nH]c3cc(Br)ccc3c21
residual activity [5]: 102%

Nc1nc(Nc2ccc(S(N)(=O)=O)cc2)nn1C(=S)Nc1c(F)cccc1F
residual activity [5]: 61%

Oc1ccc(Nc2nc(-c3ccc(Cl)cc3)cs2)cc1
residual activity [5]: 101%

O=C1C(Cl)=C(N2C(=O)CCC2=O)C(=O)c2ccccc21
residual activity [5]: 84%

CO[C@H]1C[C@@H]2CC[C@@H](C)[C@@](O)(O2)C(=O)C(=O)N2CCCC[C@H]2C(=O)O[C@H]([C@H](C)C[C@@H]2CC[C@@H](O)[C@H](OC)C2)CC(=O)[C@H](C)/C=C(\C)[C@@H](O)[C@@H](OC)C(=O)[C@H](C)C[C@H](C)/C=C/C=C/C=C/1C
residual activity [5]: 90%

Nc1nc(Nc2ccc(S(N)(=O)=O)cc2)nn1C(=O)c1c(F)cccc1F
residual activity [5]: 103%

Cc1nc(-c2ccccc2)c(-c2ccncc2)o1
residual activity [5]: 97%

O=C1NC(=O)c2c1c1c3ccccc3[nH]c1n1cncc21
residual activity [5]: 83%

CCCCc1c(-c2ccc(O)cc2)[nH]c2nccnc12
residual activity [5]: 94%

O=C(Nc1cccc(Nc2nccc(Nc3cccc(C(F)(F)F)c3)n2)c1)C1CC1
residual activity [5]: 86%

O=C(NC(NC(=S)Nc1ccc(F)c([N+](=O)[O-])c1)C(Cl)(Cl)Cl)C(c1ccccc1)c1ccccc1 (stereo not drawn)
residual activity [5]: 102%

CN(C)c1ccc(/C=C2\C(=O)Nc3ccccc32)cc1
residual activity [5]: 92%

CCN(CC)CCNC(=O)c1c(C)[nH]c(/C=C2\C(=O)Nc3ccc(Cl)cc32)c1C
residual activity [5]: 62%

O=C(O)/C=C/c1cc(Br)c(Br)c(Br)c1Br
residual activity [5]: 96%

O=C1Cc2c([nH]c3ccc(Br)cc23)-c2ccccc2N1
residual activity [5]: 96%

CO[C@H]1[C@@H](OC)C[C@H](C)[C@@H](OC)C2=CC(=O)C=C(NC(=O)/C(C)=C/C=C/[C@H](OC)[C@@H](OC(N)=O)/C(C)=C/[C@@H]1C)C2=O
residual activity [5]: 97%

Cc1ccc(NC2=CC(=O)c3sc(C)nc3C2=O)cc1
residual activity [5]: 93%

O=C1Nc2cc(Br)ccc2/C1=C1/Nc2ccccc2/C1=N\O
residual activity [5]: 73%

c1ccc(-c2n[nH]c3c2oc2ccccc23)cc1
residual activity [5]: 96%

O=[N+]([O-])c1ccc(-c2nc(-c3ccc(F)cc3)c(-c3ccncc3)[nH]2)cc1
residual activity [5]: 100%

O=Nc1c(-c2c(O)[nH]c3ccccc23)[nH]c2ccccc12
residual activity [5]: 95%

O=c1c2ccccc2[nH]c(=S)n1CCN1CCC(=C(c2ccc(F)cc2)c2ccc(F)cc2)CC1
residual activity [5]: 96%

O=C1Nc2ccc(Cl)cc2/C1=C/c1cc(Cl)c(O)c(Cl)c1
residual activity [5]: 76%
